A number with no mark means an inactive call. This is one part of the list. Active and inactive are the calls of the source. Cut-off read from the data, not from the text of the source, unless noted: active = inhibition above about 36%; inactive = the rest.
Assays:
[1] = VP16-driven transactivation reporter suppression – cell-based, luminescence, HEK293, counter-screen for COUP-TFII antagonist project (AID 687007; in the data active = inhibition above about 13%); settings: HEK293 Gal4-VP16 luciferase reporter, at 8.5 µM, hits give high values
[2] = molecular target: COUP transcription factor 2 (Homo sapiens) (UniProt P24468); test: retest of COUP-TFII reporter suppressors – cell-based, luciferase reporter, HEK293, triplicate, confirmation (AID 687008;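 active = mean inhibition over three repeats above a set limit taken from the earlier primary screen, cut at about 38% in these data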;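 note: 100% = cells given the luciferase reporter alone without the COUP-TF2 vector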); settings: HEK293 NGFI-A luciferase reporter, luminescence; at 8.5 µM; hits give high values
[3] = test system: transactivating tegument protein VP16 (Human herpesvirus 1); test: compounds suppressing VP16-driven luciferase signal – cell-based, luminescence, single concentration, counter-screen for SRC2 inhibitor project (AID 652007); settings: cell-based VP16 transactivation luciferase reporter, at 8.9 µM, hits give high values
[4] = molecular target: Nuclear receptor coactivator 2 (Homo sapiens) (UniProt Q15596); test: inhibition of GAL4-SRC2 driven luciferase expression – cell-based, luminescence, HEK293, triplicate, confirmation (AID 652008;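 active = mean inhibition above 46.5%, the solvent-only control mean plus 3 SD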;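 note: 0% = DMSO-treated cells and 100% = Gossypol at 36 µM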); settings: HEK293 GAL4-SRC2 luciferase reporter, at 8.9 µM, hits give high values
Sequence of Nuclear receptor coactivator 2 (Homo sapiens) (Q15596 whole entry, looked up, the tested form may be a part): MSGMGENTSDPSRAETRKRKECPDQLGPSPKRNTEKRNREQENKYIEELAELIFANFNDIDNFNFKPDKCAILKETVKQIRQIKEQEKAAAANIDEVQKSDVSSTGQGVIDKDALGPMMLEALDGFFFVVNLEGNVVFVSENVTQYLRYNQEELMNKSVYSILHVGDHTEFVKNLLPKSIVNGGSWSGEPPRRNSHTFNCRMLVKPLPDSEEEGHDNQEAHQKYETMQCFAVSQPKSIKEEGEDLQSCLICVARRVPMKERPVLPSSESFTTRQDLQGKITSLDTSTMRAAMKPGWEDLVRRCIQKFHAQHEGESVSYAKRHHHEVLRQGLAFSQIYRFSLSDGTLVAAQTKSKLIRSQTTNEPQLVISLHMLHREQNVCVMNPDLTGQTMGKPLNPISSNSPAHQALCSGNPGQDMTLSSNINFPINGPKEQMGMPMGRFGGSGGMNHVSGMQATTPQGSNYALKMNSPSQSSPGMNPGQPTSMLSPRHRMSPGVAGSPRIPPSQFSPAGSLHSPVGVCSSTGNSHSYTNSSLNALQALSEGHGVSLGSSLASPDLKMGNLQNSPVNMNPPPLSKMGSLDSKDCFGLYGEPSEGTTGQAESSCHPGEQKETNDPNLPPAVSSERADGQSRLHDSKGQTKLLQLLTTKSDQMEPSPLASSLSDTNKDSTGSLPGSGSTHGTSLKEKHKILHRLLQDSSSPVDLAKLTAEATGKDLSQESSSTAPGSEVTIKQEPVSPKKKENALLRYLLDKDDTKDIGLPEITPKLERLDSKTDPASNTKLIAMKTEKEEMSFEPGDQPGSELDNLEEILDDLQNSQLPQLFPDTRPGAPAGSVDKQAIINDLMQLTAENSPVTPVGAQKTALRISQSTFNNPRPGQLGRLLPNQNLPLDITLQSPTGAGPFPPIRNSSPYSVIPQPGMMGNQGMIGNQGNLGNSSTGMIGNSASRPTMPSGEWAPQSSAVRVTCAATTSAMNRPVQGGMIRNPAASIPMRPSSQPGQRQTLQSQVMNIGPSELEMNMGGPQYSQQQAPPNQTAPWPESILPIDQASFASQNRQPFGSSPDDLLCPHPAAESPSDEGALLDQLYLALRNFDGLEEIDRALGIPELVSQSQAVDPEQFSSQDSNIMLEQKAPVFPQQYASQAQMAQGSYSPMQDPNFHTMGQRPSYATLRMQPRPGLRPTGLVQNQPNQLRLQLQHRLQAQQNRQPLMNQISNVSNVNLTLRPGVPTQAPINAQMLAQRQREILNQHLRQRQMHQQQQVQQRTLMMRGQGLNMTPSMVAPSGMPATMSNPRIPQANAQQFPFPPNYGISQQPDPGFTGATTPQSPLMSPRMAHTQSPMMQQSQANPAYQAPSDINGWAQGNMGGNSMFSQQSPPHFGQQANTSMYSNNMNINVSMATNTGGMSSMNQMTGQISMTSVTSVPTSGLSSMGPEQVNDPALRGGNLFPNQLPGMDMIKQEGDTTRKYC

Sequence of COUP transcription factor 2 (Homo sapiens) (P24468 whole entry, looked up): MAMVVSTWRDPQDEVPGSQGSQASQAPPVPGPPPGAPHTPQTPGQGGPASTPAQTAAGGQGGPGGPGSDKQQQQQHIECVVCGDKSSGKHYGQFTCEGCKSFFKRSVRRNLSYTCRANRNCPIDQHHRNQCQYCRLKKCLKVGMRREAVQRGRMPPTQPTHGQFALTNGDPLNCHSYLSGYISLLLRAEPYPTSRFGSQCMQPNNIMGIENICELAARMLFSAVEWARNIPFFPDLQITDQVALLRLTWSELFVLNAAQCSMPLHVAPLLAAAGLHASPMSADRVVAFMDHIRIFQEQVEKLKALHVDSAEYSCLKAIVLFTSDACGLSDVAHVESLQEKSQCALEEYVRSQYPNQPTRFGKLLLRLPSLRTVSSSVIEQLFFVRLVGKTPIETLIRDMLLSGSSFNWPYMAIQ

SMILES	inhibition [1]	inhibition [2]	inhibition [3]	inhibition [4]
O=C(Nc1ccc(Br)cn1)C1CCN(S(=O)(=O)c2cccs2)CC1	13.1% (active)	48.2% (active)	–	–
CCc1cc(-c2nnn(CCC3COCCO3)c2CC)ccc1-c1cn(Cc2ccc3ccccc3c2)nn1 (configuration not stated)	-21.8%	42% (active)	–	–
c1ccc(CCNc2ncnc3scc(C4COc5ccccc5O4)c23)cc1 (configuration not stated)	–	–	-8.4%	-10.3%
N#CC1C=Cc2c(ccc3ccccc23)N1C(=O)c1ccccc1 (configuration not stated)	–	–	-39.9%	56.4% (active)
COc1cc(C(=O)NCc2ccncc2)cc(Br)c1OCc1ccccc1	–	–	0.29%	36.2%
Cc1cc(=O)n2c3c(c4c(cc13)c(CN(C)C)cc(=O)n4C)OC2	–	–	2.33%	-129%
O=[N+]([O-])c1cc(C(F)(F)F)ccc1NCCCCNS(=O)(=O)c1ccc(Cl)cc1	–	–	3.03%	43.3%
CCOc1ccc(/C=C/c2c([N+](=O)[O-])c(=O)n(C)c(=O)n2C)cc1	–	–	7.01%	2.26%
O=c1ccn(Cc2ccc(F)cc2)c2ccnc(C(F)(F)F)c12	–	–	14.8%	16.6%
CSc1nnc(NC(=O)c2nc(S(=O)(=O)Cc3ccc(C)cc3)ncc2Cl)s1	–	–	36.7% (active)	55.7% (active)
CCOC(=O)C1(Cc2ccccc2)CCN(Cc2ccnc3ccccc23)CC1	–	–	-2.44%	14.6%
CCOc1ccc(-c2nc(CSCC(=O)NCc3ccco3)c(C)o2)cc1	–	–	-11.2%	37%
NC(=O)c1cc(C(=O)c2ccc(Cl)cc2Cl)c[nH]1	–	–	-19.8%	14.3%
Cn1nc(C(C)(C)C)cc1C(=O)N1CCCCC1c1cc(C(=O)Nc2ccccc2Cl)no1 (configuration not stated)	–	–	7.65%	13.2%
CC(C)(C)c1ccc(C(=O)Nc2ccc(NC(=O)C(=O)O)cc2)o1	–	–	-30%	-15.8%
C=C1C(=O)[C@]23C[C@H]1CC[C@H]2[C@]1(C)CCC[C@@](C)(C(=O)OC)[C@H]1C[C@@H]3O	–	–	77.6% (active)	90.4% (active)
O=C(O)c1ccc(Oc2ccc(S(=O)(=O)c3ccc(C(=O)O)c(C(=O)O)c3)cc2)cc1	–	–	-6.88%	-6.84%
Cc1cnc(NC(=O)COc2ccccc2Cl)s1	–	–	-10.5%	18.8%
CC(c1nccs1)N(C)C(=O)CCc1nnc(-c2ccc(-c3ccccc3)cc2)o1 (configuration not stated)	–	–	-11%	30.6%
CCOC(=O)Cc1csc(N/N=C/c2ccc(C(F)(F)F)cc2)n1	–	–	-7.46%	44.6%
Cc1c(CCC(=O)NCCCC(=O)O)c(=O)oc2cc3oc4c(c3cc12)CCCC4	–	–	47.5% (active)	65% (active)
O=C(O)CCSc1ncnc2sc(-c3ccccc3)cc12	–	–	67.7% (active)	88.4% (active)
CCc1cc2c(Sc3nc4ccccc4s3)ncnc2s1	–	–	36.6% (active)	42.6%
COC(=O)Cc1ccc(NC(=O)c2ccccc2Cl)cc1	–	–	-35.8%	8.14%
O=C(c1ccc(Cl)cc1)C(CN1CCCCC1)c1ccccc1 (configuration not stated)	–	–	32.9%	57.8% (active)
COC(=O)C1CN(Cc2ccccc2)CCS(=O)(=O)N1Cc1cn(Cc2ccc(Cl)cc2)nn1 (configuration not stated)	–	–	-13.7%	-3.09%

From PubChem BioAssay
